Laboratory results from the supplement of paper PMC9262897, “Low-cost anti-mycobacterial drug discovery using engineered E. coli” (Nature Communications, 2022).
Structures can show the parent of a compound that is named as a salt. ± gives the standard deviation of the averaged measurements.

Key:
Test in all cases: growth (OD600 after 10 h); higher = more growth (less inhibition)
[1] = system: E. coli TESEC Alr+ wild-type control; settings: compound 0.1 mM; raw OD600 reference: median of DMSO wells 0.241, cell-free background 0.041
Protocol: (§1)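 TESEC Mtb Alr E. coli, or the Alr+ wild-type control, in 384-well plates with Prestwick library compounds at 0.1 mM and 1% DMSO, across arabinose induction levels of 1E3 to 1E7 nM. Growth is read as OD600 after 10 h at 37 °C in triplicate biological replicates.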

E. coli TESEC Mtb Alr [2] = settings: compound 0.1 mM
Protocol: as §1

E. coli TESEC Mtb Asd = settings: compound 0.1 mM
Protocol: (§2)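 TESEC E. coli strains in which the native enzyme is deleted and replaced by arabinose-inducible Mtb Asd, DapB, CysH or TrpD, each grown in its selective medium. Strains were screened against the Prestwick library at 0.1 mM and 1% DMSO in 384-well format at low and high arabinose induction. Growth is read as OD600 after 10 h in triplicate.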

E. coli TESEC Mtb DapB = settings: compound 0.1 mM
Protocol: as §2

E. coli TESEC Mtb Alr [3] = settings: compound 0.1 mM; remark: listed apart in the source
Protocol: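 TESEC Mtb Alr E. coli (ΔaraC ΔtolC ΔentC Δalr ΔdadX, arabinose-inducible Mtb Alr) or the Alr+ wild-type control strain, grown in defined M9-fructose medium without D-alanine in 96-well plates with Prestwick library compounds at 0.1 mM and 1% DMSO. Low Alr induction is 0.1 µM arabinose and high induction is 10 mM arabinose.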

[4] = arabinose 1000 nM, raw OD600 reference: median of DMSO wells 0.294, cell-free background 0.041
[5] = arabinose 10000 nM, raw OD600 reference: median of DMSO wells 0.264, cell-free background 0.041
[6] = arabinose 100000 nM, raw OD600 reference: median of DMSO wells 0.201, cell-free background 0.041
[7] = arabinose 1000000 nM, raw OD600 reference: median of DMSO wells 0.193, cell-free background 0.041
[8] = arabinose 10000000 nM, raw OD600 reference: median of DMSO wells 0.146, cell-free background 0.041
[9] = arabinose induction (level): High, raw OD600 reference: median of DMSO wells 0.331, cell-free background 0.041
[10] = arabinose induction (level): Low, raw OD600 reference: median of DMSO wells 0.417, cell-free background 0.041
[11] = arabinose induction (level): High, raw OD600 reference: median of DMSO wells […], cell-free background 0.041
[12] = arabinose induction (level): Low, raw OD600 reference: median of DMSO wells 0.227, cell-free background 0.041
[13] = arabinose 100 nM, raw OD600 reference: median of DMSO wells 0.413, cell-free background 0.052
[14] = arabinose 10000000 nM, raw OD600 reference: median of DMSO wells […], cell-free background 0.052

Row | SMILES | growth [1] | growth (E. coli TESEC Mtb Alr [2]; [4]) | growth (E. coli TESEC Mtb Alr [2]; [5]) | growth (E. coli TESEC Mtb Alr [2]; [6]) | growth (E. coli TESEC Mtb Alr [2]; [7]) | growth (E. coli TESEC Mtb Alr [2]; [8]) | growth (E. coli TESEC Mtb Asd; [9]) | growth (E. coli TESEC Mtb Asd; [10]) | growth (E. coli TESEC Mtb DapB; [11]) | growth (E. coli TESEC Mtb DapB; [12]) | growth (E. coli TESEC Mtb Alr [3]; [13]) | growth (E. coli TESEC Mtb Alr [3]; [14])
1 | CCCCN1CCCCC1C(=O)Nc1c(C)cccc1C (stereo not drawn) [Bupivacaine hydrochloride] | 0.2359 ± 0.0017 | 0.301 ± 0.0072 | 0.247 ± 0.0053 | 0.21 ± 0.0045 | 0.167 ± 0.0039 | 0.157 ± 0.0046 | 0.257 ± 0.046 | 0.418 ± 0.025 | 0.187 ± 0.013 | 0.266 ± 0.047 | 0.409 ± 0.01 | 0.339 ± 0.014
2 | CCN[C@H]1C[C@H](C)S(=O)(=O)c2sc(S(N)(=O)=O)cc21 [Dorzolamide hydrochloride] | 0.24 ± 0.0034 | 0.296 ± 0.003 | 0.293 ± 0.013 | 0.211 ± 0.038 | 0.187 ± 0.0042 | 0.15 ± 0.0023 | 0.216 ± 0.014 | 0.355 ± 0.06 | 0.199 ± 0.016 | 0.253 ± 0.023 | 0.4329 ± 0.0026 | 0.337 ± 0.019
3 | CN1CCC(OC(c2ccccc2)c2ccccc2)CC1 [Diphenylpyraline hydrochloride] | 0.221 ± 0.013 | 0.294 ± 0.021 | 0.256 ± 0.0056 | 0.162 ± 0.0083 | 0.141 ± 0.0025 | 0.1486 ± 0.0014 | 0.237 ± 0.035 | 0.461 ± 0.077 | 0.211 ± 0.013 | 0.246 ± 0.0048 | 0.4078 ± 0.0034 | 0.303 ± 0.015
4 | Cc1ccnc(NS(=O)(=O)c2ccc(N)cc2)n1 [Sulfamerazine] | 0.245 ± 0.0069 | 0.293 ± 0.013 | 0.229 ± 0.0029 | 0.211 ± 0.0032 | 0.154 ± 0.0069 | 0.133 ± 0.004 | 0.437 ± 0.023 | 0.4484 ± 0.0033 | 0.21 ± 0.0031 | 0.228 ± 0.018 | 0.42 ± 0.0052 | 0.334 ± 0.0087
5 | NNCCc1ccccc1 [Phenelzine sulfate] | 0.221 ± 0.0075 | 0.285 ± 0.015 | 0.261 ± 0.0056 | 0.187 ± 0.0033 | 0.0977 ± 0.0084 | 0.135 ± 0.0098 | 0.389 ± 0.044 | 0.4 ± 0.024 | 0.191 ± 0.012 | 0.249 ± 0.056 | 0.0532 ± 0.007 | 0.0708 ± 0.0023
6 | CC1=C(C(=O)O)N2C(=O)[C@@H](NC(=O)[C@H](N)c3ccc(O)cc3)[C@H]2SC1 [Cefadroxil] | 0.255 ± 0.012 | 0.2848 ± 0.0015 | 0.274 ± 0.011 | 0.217 ± 0.011 | 0.199 ± 0.002 | 0.137 ± 0.0042 | 0.294 ± 0.035 | 0.444 ± 0.13 | 0.192 ± 0.0046 | 0.222 ± 0.011 | 0.427 ± 0.012 | 0.326 ± 0.011
7 | S=c1[nH]cnc2nc[nH]c12 [Mercaptopurine] | 0.062 ± 0.002 | 0.0619 ± 0.0038 | 0.0528 ± 0.0011 | 0.0694 ± 0.0044 | 0.0545 ± 0.0019 | 0.0747 ± 0.0012 | 0.176 ± 0.021 | 0.167 ± 0.01 | 0.202 ± 0.01 | 0.211 ± 0.004 | 0.334 ± 0.017 | 0.113 ± 0.01
8 | Cc1cccc(C)c1NC(=O)CN1CCN(CCCC(c2ccc(F)cc2)c2ccc(F)cc2)CC1 [Lidoflazine] | 0.239 ± 0.0079 | 0.311 ± 0.0035 | 0.263 ± 0.0048 | 0.223 ± 0.018 | 0.174 ± 0.0022 | 0.163 ± 0.0025 | 0.333 ± 0.059 | 0.361 ± 0.11 | 0.232 ± 0.026 | 0.227 ± 0.015 | 0.4122 ± 0.0027 | 0.379 ± 0.012
9 | CC/C(=C(\c1ccccc1)c1ccc(OCCN(C)C)cc1)c1ccccc1 [Tamoxifen citrate] | 0.0423 ± 0.0005 | 0.0419 ± 0.002 | 0.048 ± 0.0005 | 0.0466 ± 0.0016 | 0.0485 ± 0.0015 | 0.0425 ± 0.00078 | 0.0517 ± 0.002 | 0.0526 ± 0.002 | 0.04873 ± 0.00038 | 0.0937 ± 0.078 | 0.0503 ± 0.00091 | 0.0549 ± 0.0014
10 | CC(C)(C)NC[C@H](O)COc1ccccc1C1CCCC1 [Penbutolol sulfate] | 0.211 ± 0.0068 | 0.225 ± 0.0034 | 0.321 ± 0.0081 | 0.162 ± 0.011 | 0.128 ± 0.0083 | 0.142 ± 0.013 | 0.205 ± 0.028 | 0.295 ± 0.038 | 0.184 ± 0.013 | 0.207 ± 0.015 | 0.412 ± 0.0049 | 0.261 ± 0.047
11 | CCCc1nc(C)c2c(=O)nc(-c3cc(S(=O)(=O)N4CCN(CC)CC4)ccc3OCC)[nH]n12 [Vardenafil] | 0.148 ± 0.0033 | 0.221 ± 0.0081 | 0.26 ± 0.011 | 0.18 ± 0.0021 | 0.107 ± 0.0037 | 0.126 ± 0.0068 | 0.189 ± 0.02 | 0.238 ± 0.052 | 0.151 ± 0.0082 | 0.173 ± 0.018 | 0.41 ± 0.0051 | 0.305 ± 0.014
12 | Cc1ncc(CO)c(CO)c1O [Pyridoxine hydrochloride] | 0.258 ± 0.0075 | 0.302 ± 0.013 | 0.2532 ± 0.0016 | 0.238 ± 0.034 | 0.174 ± 0.0032 | 0.168 ± 0.017 | 0.344 ± 0.1 | 0.37 ± 0.022 | 0.215 ± 0.011 | 0.239 ± 0.04 | 0.428 ± 0.0097 | 0.32 ± 0.013
13 | C[C@H](CCC(=O)O)[C@H]1CC[C@H]2[C@@H]3[C@@H](O)C[C@@H]4C[C@H](O)CC[C@]4(C)[C@H]3CC[C@]12C [Urosiol] | 0.2 ± 0.0037 | 0.279 ± 0.0063 | 0.188 ± 0.0089 | 0.188 ± 0.0055 | 0.1123 ± 0.00023 | 0.14 ± 0.0032 | 0.3936 ± 0.0024 | 0.363 ± 0.018 | 0.168 ± 0.012 | 0.206 ± 0.03 | 0.399 ± 0.0058 | 0.182 ± 0.019
14 | C[C@]12CCC(=O)C=C1CC[C@@H]1[C@@H]2C(=O)C[C@@]2(C)[C@H]1CC[C@]2(O)C(=O)CO [Cortisone] | 0.216 ± 0.0023 | 0.278 ± 0.0049 | 0.237 ± 0.014 | 0.176 ± 0.011 | 0.1797 ± 0.00035 | 0.128 ± 0.0041 | 0.396 ± 0.078 | 0.445 ± 0.041 | 0.19 ± 0.0096 | 0.223 ± 0.023 | 0.41 ± 0.0069 | 0.336 ± 0.0035
